We go through one compound from ChEMBL document CHEMBL1201862, “PubChem BioAssay data set” (2004).

Each structure is given as a SMILES string. These assays gave more results; the selection is not random.

The target in the assay is Huntingtin (Homo sapiens) (UniProt P42858). Kind of assay: qHTS Assay Multiplex Screening to Identify Dual Action Probes in a Cell Model of Huntington: Cytoprotection (Protease release). [Related pubchem assays: 1482, 1471, 1688 ]. Format: functional.
Chain of Huntingtin (Homo sapiens) (P42858 whole entry): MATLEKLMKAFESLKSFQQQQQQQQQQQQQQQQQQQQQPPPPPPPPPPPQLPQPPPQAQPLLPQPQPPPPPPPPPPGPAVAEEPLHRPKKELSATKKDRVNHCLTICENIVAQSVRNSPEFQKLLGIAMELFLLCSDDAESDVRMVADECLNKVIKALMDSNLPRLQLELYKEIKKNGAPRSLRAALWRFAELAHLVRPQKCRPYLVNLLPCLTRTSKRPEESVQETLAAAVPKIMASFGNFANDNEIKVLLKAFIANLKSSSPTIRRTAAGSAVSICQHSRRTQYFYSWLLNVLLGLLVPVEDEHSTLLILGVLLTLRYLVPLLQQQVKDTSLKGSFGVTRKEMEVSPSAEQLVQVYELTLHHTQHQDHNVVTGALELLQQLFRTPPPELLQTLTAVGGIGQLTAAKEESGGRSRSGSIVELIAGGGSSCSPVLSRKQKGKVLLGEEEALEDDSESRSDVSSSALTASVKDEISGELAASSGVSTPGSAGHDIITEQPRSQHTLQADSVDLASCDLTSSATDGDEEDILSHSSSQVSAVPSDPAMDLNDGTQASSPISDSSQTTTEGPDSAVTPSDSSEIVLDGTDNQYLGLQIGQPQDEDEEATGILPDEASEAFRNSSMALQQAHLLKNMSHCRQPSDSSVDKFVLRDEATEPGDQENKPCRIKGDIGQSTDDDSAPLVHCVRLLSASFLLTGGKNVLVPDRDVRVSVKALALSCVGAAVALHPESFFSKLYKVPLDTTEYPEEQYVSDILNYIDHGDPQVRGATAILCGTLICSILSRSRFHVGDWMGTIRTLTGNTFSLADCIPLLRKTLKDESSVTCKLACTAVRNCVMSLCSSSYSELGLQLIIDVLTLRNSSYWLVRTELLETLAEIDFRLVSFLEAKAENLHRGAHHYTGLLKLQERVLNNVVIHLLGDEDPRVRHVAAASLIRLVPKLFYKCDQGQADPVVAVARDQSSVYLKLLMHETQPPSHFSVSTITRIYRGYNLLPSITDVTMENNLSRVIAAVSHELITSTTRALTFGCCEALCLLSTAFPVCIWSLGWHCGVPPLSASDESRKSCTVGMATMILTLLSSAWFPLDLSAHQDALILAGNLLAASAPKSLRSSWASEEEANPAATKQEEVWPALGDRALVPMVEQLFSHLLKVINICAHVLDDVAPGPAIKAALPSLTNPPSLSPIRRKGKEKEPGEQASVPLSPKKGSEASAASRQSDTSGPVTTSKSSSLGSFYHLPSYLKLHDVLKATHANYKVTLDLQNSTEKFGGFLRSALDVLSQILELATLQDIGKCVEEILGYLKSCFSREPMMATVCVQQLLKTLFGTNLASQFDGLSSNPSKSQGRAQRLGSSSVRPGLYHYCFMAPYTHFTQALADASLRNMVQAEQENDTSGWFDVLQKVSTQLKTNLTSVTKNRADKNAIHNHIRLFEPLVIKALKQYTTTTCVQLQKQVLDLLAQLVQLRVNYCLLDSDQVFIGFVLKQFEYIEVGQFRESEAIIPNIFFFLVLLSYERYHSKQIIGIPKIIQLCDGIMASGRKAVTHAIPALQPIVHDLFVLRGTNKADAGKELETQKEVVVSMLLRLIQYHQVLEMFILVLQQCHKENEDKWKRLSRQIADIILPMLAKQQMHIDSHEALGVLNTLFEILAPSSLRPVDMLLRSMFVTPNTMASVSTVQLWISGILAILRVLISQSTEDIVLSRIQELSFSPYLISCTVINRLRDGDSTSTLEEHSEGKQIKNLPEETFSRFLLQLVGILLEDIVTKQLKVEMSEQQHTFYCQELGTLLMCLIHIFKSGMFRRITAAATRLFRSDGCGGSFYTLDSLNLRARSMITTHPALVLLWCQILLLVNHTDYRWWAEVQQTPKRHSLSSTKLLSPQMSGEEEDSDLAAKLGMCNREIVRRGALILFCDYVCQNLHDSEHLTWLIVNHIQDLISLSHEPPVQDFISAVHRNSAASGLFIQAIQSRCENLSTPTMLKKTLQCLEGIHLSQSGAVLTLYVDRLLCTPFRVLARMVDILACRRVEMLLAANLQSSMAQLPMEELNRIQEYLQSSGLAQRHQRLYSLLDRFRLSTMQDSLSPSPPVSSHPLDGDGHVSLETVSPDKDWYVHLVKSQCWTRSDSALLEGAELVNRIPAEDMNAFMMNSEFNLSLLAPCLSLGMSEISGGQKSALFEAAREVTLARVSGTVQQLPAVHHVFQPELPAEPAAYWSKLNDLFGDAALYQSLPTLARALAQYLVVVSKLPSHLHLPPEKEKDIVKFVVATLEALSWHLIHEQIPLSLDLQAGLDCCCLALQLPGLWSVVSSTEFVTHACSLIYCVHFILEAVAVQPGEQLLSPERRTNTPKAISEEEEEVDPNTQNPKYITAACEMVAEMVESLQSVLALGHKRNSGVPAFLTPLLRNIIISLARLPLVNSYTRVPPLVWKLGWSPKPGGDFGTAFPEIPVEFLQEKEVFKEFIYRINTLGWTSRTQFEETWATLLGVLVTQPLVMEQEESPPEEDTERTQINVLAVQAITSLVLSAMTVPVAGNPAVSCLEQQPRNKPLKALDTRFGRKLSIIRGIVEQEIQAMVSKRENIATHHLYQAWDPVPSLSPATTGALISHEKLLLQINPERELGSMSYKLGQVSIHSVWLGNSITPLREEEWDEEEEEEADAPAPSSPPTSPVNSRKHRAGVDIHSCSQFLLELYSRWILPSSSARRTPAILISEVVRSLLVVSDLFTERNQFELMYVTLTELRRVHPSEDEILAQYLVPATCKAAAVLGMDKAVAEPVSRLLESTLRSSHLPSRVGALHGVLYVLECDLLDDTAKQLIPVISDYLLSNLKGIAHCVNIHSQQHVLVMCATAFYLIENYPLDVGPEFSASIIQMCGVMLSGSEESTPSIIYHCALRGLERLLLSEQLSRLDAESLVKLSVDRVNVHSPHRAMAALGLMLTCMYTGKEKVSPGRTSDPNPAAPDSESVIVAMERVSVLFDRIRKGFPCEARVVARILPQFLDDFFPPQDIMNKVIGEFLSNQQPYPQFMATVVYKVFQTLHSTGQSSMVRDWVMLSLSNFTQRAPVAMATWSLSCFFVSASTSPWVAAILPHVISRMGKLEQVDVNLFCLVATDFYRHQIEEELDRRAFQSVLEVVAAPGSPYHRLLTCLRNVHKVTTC

With `COC[C@@H]([C@H](O)[C@H](O)C(=O)NCC[C@H](C)c1nc(/C=C/C[C@@H]2O[C@]3(C[C@@H](O)[C@@H]2C)O[C@H]([C@H](C[C@H](O)[C@H](C)[C@H](O)[C@H](C)/C=C(C)/C(C)=C/C=C/C(C)=C\C#N)OC)[C@H](OP(=O)(O)O)C3(C)C)co1)N(C)C`, the Potency was 1120 nM (active).
